# Measurements: PubChem BioAssay (Tox21)
# Records with an inconclusive call do not appear. Unmarked numbers belong to inactive results. Calls of active or inactive are those of the source. The call rests on the fitted dose curve; in most records, active means well fitted cell-killing curve with a large enough effect in the repeat runs; inconclusive means weak or mixed curves, or effect the other way; inactive means flat fitted curve, though single readings scatter.
# Experiment: cAMP Responsive Elements (CRE) small molecule antagonists, cell-based qHTS assay: qHTS cell viability counter screen (AID 2060913); further: nearly all actives have a fitted effect of over 40% in size
# Settings: CRE-bla HEK293T viability, CellTiter-Glo luminescence, 5 h; series mostly up to 92.4 µM; viability change, negative = cytotoxic: at the top concentration
# How it was run: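 CRE-bla HEK293T cells were seeded in assay medium with 10% dialyzed FBS, incubated 18 hrs at 37 C, then exposed to compounds plus 0.25 uM final NKH477 for 3 hrs. Viability was read by CellTiter-Glo luminescence after 30 min, in the same wells.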
# On the % scale 0 is the no-effect control and ±100 the full control effect; potency means the concentration at half of the fitted maximal effect.
Structure (SMILES),"viability change, negative = cytotoxic",Potency
CC(C(=O)O)c1ccc(-c2ccccc2)c(F)c1 (stereo not given),-5.31%,–
CC(CCO)CCCC(C)(C)O (stereo not given),-3.06%,–
O=c1[nH]cnc2nc[nH]c12,14.5% [at 42.5 µM],–
CN(C)C=O,–,inactive
OCCC(F)(F)C(F)(F)C(F)(F)C(F)(F)C(F)(F)C(F)(F)C(F)(F)C(F)(F)F,8.43%,–
Nc1ccccc1N,–,inactive
CC[N+](CC)(CC)CCOc1cccc(OCC[N+](CC)(CC)CC)c1OCC[N+](CC)(CC)CC,2.55% [at 42.5 µM],–
C[C@@H](c1ncncc1F)C(O)(Cn1cncn1)c1ccc(F)cc1F (stereo not given in full),1.6% [at 42.5 µM],–
CC(CCc1ccccc1)NCC(O)c1ccc(O)c(C(N)=O)c1 (stereo not given),0.333%,–
O=c1[nH]ncc2ccccc12,4.96%,–
N#CCc1ccccc1[N+](=O)[O-],0.567%,–
CCN[C@H]1CN(CCCOC)S(=O)(=O)c2sc(S(N)(=O)=O)cc21,-5.16% [at 42.5 µM],–
O=C(Nc1ccc([N+](=O)[O-])cc1)Nc1ccc([N+](=O)[O-])cc1,8.01% [at 42.5 µM],–
CCCn1cnc2c1c(=O)n(CCCCC(C)=O)c(=O)n2C,0.469% [at 42.5 µM],–
CCCCN(CCCC)CCCOC(=O)c1ccc(N)cc1,-3.7% [at 42.5 µM],–
CN1CCc2cccc3c2[C@H]1Cc1ccc(O)c(O)c1-3,–,inactive
O=C(OCC1CO1)C1CCCCC1C(=O)OCC1CO1 (stereo not given),0.172%,–
NC(=O)c1ccccc1N,23%,–
CCCCOCCOC(=O)COc1nc(Cl)c(Cl)cc1Cl,-0.0731%,–
CO[C@]12C[C@@H](COC(=O)c3cncc(Br)c3)CN(C)[C@@H]1Cc1cn(C)c3cccc2c13,-3.17% [at 42.5 µM],–

Structure (SMILES),"viability change, negative = cytotoxic",Potency
CC1(C)C2=CCCC(C)(C)[C@]23CC[C@H]1C3,-0.495%,–
COC(=O)c1ccc2cc(C(=O)OC)ccc2c1,9.85% [at 18.9 µM],–
Cc1ccnc2ccccc12,-4.24%,–
C=CC/C=C/C/C=C/C/C=C/C,21.2%,–
Nc1c(I)cc(I)c(C(=O)N(CCC(=O)O)c2ccccc2)c1I,7.47% [at 42.5 µM],–
CO/N=C(/C(=O)N[C@@H]1C(=O)N2C(C(=O)O)=C(COC(N)=O)CS[C@H]12)c1ccco1,-3.72%,–
NNc1nncc2ccccc12,–,inactive
Cc1cc(=O)[nH]c(=O)[nH]1,-24.4%,–
O=C(NC1CCN(CCc2c[nH]c3ccccc23)CC1)c1ccccc1,6.48% [at 42.5 µM],–
CCc1ccc(CC)cc1,0.671%,–
Cc1ccccc1N=O,8.19%,–
O=[N+]([O-])c1cccc(S(=O)(=O)O)c1,-17.6%,–
O=C(O)c1cccc(-c2noc(-c3ccccc3F)n2)c1,–,23.7 µM (active)
FC1(F)C(F)(F)C(F)(F)C2(F)C(F)(C1(F)F)C(F)(F)C(F)(F)C1(F)C(F)(F)C(F)(F)C(F)(F)C(F)(F)C12F (stereo not given),-0.875%,–
CN(C)c1nc(N(C)C)nc(N(C)C)n1,–,inactive
O=S(=O)(O)c1ccc(O)c2ncccc12,11.1%,–
O=C(NCC1CN(c2ccc(N3CCOCC3=O)cc2)C(=O)O1)c1ccc(Cl)s1 (stereo not given),3.8% [at 42.5 µM],–
Cc1ccc(C)c([N+](=O)[O-])c1,0.23%,–
O=c1n(CCO)c(=O)n(CCO)c(=O)n1CCO,–,inactive
O=CN1CCOCC1,-6.77%,–

# Experiment: cAMP Responsive Elements (CRE) small molecule agonists, cell-based qHTS assay: qHTS cell viability counter screen (AID 2060914);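 further: viability read after 3 h of compound exposure; nearly all actives have a fitted effect of over 50% in size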
# Settings: CRE-bla HEK293T viability, CellTiter-Glo luminescence, 5 h; series mostly up to 92.4 µM; activity change, negative = cytotoxicity: at the top concentration
# How it was run: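 CRE-bla HEK 293T cells, plated 18 h at 37 °C, were exposed to compounds for 3 h at 37 °C/5% CO2. Viability was then measured in the same wells by CellTiter-Glo luminescence after 30 min at room temperature.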
Structure (SMILES),"activity change, negative = cytotoxicity",Potency
CC(C(=O)O)c1ccc(-c2ccccc2)c(F)c1 (stereo not given),-7.53%,–
CC(CCO)CCCC(C)(C)O (stereo not given),-4.99%,–
O=c1[nH]cnc2nc[nH]c12,-0.742% [at 42.5 µM],–
CN(C)C=O,–,inactive
OCCC(F)(F)C(F)(F)C(F)(F)C(F)(F)C(F)(F)C(F)(F)C(F)(F)C(F)(F)F,10.3%,–
Nc1ccccc1N,–,inactive
CC[N+](CC)(CC)CCOc1cccc(OCC[N+](CC)(CC)CC)c1OCC[N+](CC)(CC)CC,8.05% [at 42.5 µM],–
C[C@@H](c1ncncc1F)C(O)(Cn1cncn1)c1ccc(F)cc1F (stereo not given in full),9.59% [at 42.5 µM],–
CC(CCc1ccccc1)NCC(O)c1ccc(O)c(C(N)=O)c1 (stereo not given),16.3%,–
O=c1[nH]ncc2ccccc12,-11.9%,–
N#CCc1ccccc1[N+](=O)[O-],-1.16%,–
CCN[C@H]1CN(CCCOC)S(=O)(=O)c2sc(S(N)(=O)=O)cc21,-2.06% [at 42.5 µM],–
O=C(Nc1ccc([N+](=O)[O-])cc1)Nc1ccc([N+](=O)[O-])cc1,4.2% [at 42.5 µM],–
CCCn1cnc2c1c(=O)n(CCCCC(C)=O)c(=O)n2C,1.72% [at 42.5 µM],–
CCCCN(CCCC)CCCOC(=O)c1ccc(N)cc1,6.87% [at 42.5 µM],–
CN1CCc2cccc3c2[C@H]1Cc1ccc(O)c(O)c1-3,–,inactive
O=C(OCC1CO1)C1CCCCC1C(=O)OCC1CO1 (stereo not given),15.7%,–
NC(=O)c1ccccc1N,-3.71%,–
CCCCOCCOC(=O)COc1nc(Cl)c(Cl)cc1Cl,4.62%,–
CO[C@]12C[C@@H](COC(=O)c3cncc(Br)c3)CN(C)[C@@H]1Cc1cn(C)c3cccc2c13,2.24% [at 42.5 µM],–

Structure (SMILES),"activity change, negative = cytotoxicity",Potency
CC1(C)C2=CCCC(C)(C)[C@]23CC[C@H]1C3,-21.3%,–
COC(=O)c1ccc2cc(C(=O)OC)ccc2c1,-17.3% [at 18.9 µM],–
Cc1ccnc2ccccc12,-0.341%,–
C=CC/C=C/C/C=C/C/C=C/C,0.368%,–
Nc1c(I)cc(I)c(C(=O)N(CCC(=O)O)c2ccccc2)c1I,6.39% [at 42.5 µM],–
CO/N=C(/C(=O)N[C@@H]1C(=O)N2C(C(=O)O)=C(COC(N)=O)CS[C@H]12)c1ccco1,-4.6%,–
NNc1nncc2ccccc12,–,inactive
Cc1cc(=O)[nH]c(=O)[nH]1,0.225%,–
O=C(NC1CCN(CCc2c[nH]c3ccccc23)CC1)c1ccccc1,0.955% [at 42.5 µM],–
CCc1ccc(CC)cc1,0.237%,–
Cc1ccccc1N=O,5.92%,–
O=[N+]([O-])c1cccc(S(=O)(=O)O)c1,-6.5%,–
O=C(O)c1cccc(-c2noc(-c3ccccc3F)n2)c1,–,21.1 µM (active)
FC1(F)C(F)(F)C(F)(F)C2(F)C(F)(C1(F)F)C(F)(F)C(F)(F)C1(F)C(F)(F)C(F)(F)C(F)(F)C(F)(F)C12F (stereo not given),-5.98%,–
CN(C)c1nc(N(C)C)nc(N(C)C)n1,–,inactive
O=S(=O)(O)c1ccc(O)c2ncccc12,1.31%,–
O=C(NCC1CN(c2ccc(N3CCOCC3=O)cc2)C(=O)O1)c1ccc(Cl)s1 (stereo not given),-12.9% [at 42.5 µM],–
Cc1ccc(C)c([N+](=O)[O-])c1,-0.455%,–
O=c1n(CCO)c(=O)n(CCO)c(=O)n1CCO,–,inactive
O=CN1CCOCC1,-3.95%,–
